# Screening data deposited in PubChem by Corson Lab, School of Medicine, Indiana University.
# Only a selection was taken, and hits are over-represented in it overall.
# FECH block – inhibitors of human ferrochelatase. purified FECH, Ni-mesoporphyrin absorbance 550 nm. P22830. hit rate 3.3% among 20,000. calls only at 10 µM (by protocol);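 active = enzyme reaction rate more than 3 SD below the solvent-only control wells on the same plate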;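 also: lower slope than DMSO wells means FECH inhibition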
# Target sequence (P22830 whole entry, looked up): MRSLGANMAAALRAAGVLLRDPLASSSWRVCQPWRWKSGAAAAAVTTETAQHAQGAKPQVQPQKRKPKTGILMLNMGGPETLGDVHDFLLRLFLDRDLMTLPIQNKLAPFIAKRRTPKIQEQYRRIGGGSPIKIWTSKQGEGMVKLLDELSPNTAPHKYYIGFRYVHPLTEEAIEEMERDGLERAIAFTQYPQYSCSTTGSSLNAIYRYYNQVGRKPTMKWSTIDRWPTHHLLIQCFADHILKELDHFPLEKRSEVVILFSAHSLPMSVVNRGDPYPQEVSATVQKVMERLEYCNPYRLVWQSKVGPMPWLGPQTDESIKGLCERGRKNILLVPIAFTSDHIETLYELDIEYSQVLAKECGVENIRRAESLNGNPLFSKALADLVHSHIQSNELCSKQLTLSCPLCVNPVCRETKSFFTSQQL
# * marks the source's active call; other numbers are inactive results; i = inactive; + = active, no number.
SMILES,FECH block
Cc1ccc(NCc2nc3nc(C)c(Cc4ccc(Cl)cc4)c(=O)n3[nH]2)cc1,i
O=S(=O)(Nc1nc2n(n1)C(c1ccc(F)cc1)C=C(c1ccccc1)N2)c1ccccc1 (stereo not drawn),i
CCc1c(C)nc2ncnn2c1Sc1ccc(NS(=O)(=O)c2ccc(OC)c(OC)c2)cc1,i
O=c1cc(CNc2cccc(Cl)c2)nc2nc(NCc3ccc(F)cc3)[nH]n12,i
Cn1ncc2c(NCc3n[nH]c4c3CCC4)nc(C3CCCC3)nc21,i
Cc1ccc(S(=O)(=O)NCCCNc2ncnc3c2CCNC3)cc1,i
Cc1cccc(C(=O)Nc2ccccc2Sc2c(C)c(C)nc3ncnn23)c1,+
c1ccc(-c2ncn(C3CCNC3)c2-c2ccc(Sc3ncn[nH]3)o2)cc1 (stereo not drawn),i
CC1=C(C(=O)N(Cc2ccsc2)CC(C)C)C(C)NC(=O)N1 (stereo not drawn),i
CCCc1cc(Sc2ccc(NC(=O)Nc3ccc(CC)cc3)cc2)n2ncnc2n1,i
O=C(CN1CCCN(Cc2ccccc2Cl)S1(=O)=O)Nc1ccccc1,i
CCCc1cc(=O)n2[nH]c(CNc3ccc(Cl)cc3)nc2n1,+
O=C(c1csc(S(=O)(=O)NC2CCCc3ccccc32)c1)N1CCCCC1 (stereo not drawn),i
CC(=O)Nc1ccc(CN(C)Cc2cccc3cnccc23)cc1,i
CCCN(Cc1ccccn1)C(=O)c1oc2cc(OC)ccc2c1C,i
CCN1CCC(CN(CC)C(=O)c2ccc(S(N)(=O)=O)cc2)C1 (stereo not drawn),i
O=c1c2c3c(sc2ncn1CC(O)c1ccccc1Cl)CNCC3 (stereo not drawn),i
Cc1ccc(N2C(=O)N(Cc3cc(F)cc(F)c3)c3ccccc3S2(=O)=O)cc1,+
O=C(CN1C(=O)CC(c2ccccc2)=Nc2ccccc21)Nc1ccccc1F,i
O=C(Nc1nc2n(n1)C(c1ccc(F)cc1)C=C(c1ccccc1)N2)c1ccccc1 (stereo not drawn),+
COc1ccc(C)cc1Nc1c(-c2ccc3c(c2)CCCC3)c(=O)c1=O,i
O=C(c1cc(N2Cc3ccccc3C2)ccn1)N1CCOCC1,i
CCC1CN(C(=O)c2ccc(O)cc2)CCC(=O)N1Cc1ccccc1 (stereo not drawn),i
CCc1cc(CN(C)C(=O)c2cn3c4c(cccc4c2=O)CC3)on1,+
CC/C=C\CCCN1CCC2(CC1)CNC(=O)C2,i
SMILES,FECH block
Cc1cccc(CN2CCN(C(=O)C(=O)c3ccco3)C(C)C2=O)c1 (stereo not drawn),i
CCCNC(=O)c1nc[nH]c1C(=O)NCC1CCCCC1,i
Cc1cccc(NS(=O)(=O)c2cc(C(=O)N3CCCC3)cs2)c1C,+
CCCC(=O)Nc1nc2n(n1)C(c1ccccc1Cl)C=C(c1ccccc1)N2 (stereo not drawn),i
CCOC(=O)c1ccc(NC(=O)CN2C(=O)CN(C)C(=O)c3ccccc32)cc1,i
Cc1ccc(NCc2cc(=O)n3[nH]c(-c4ccc(C(C)(C)C)cc4)nc3n2)c(C)c1,+
O=C(O)CSc1nnc(-c2cnccn2)n1-c1cccc(Cl)c1,i
Cc1cnc(CN(C)C(=O)c2ccc(OCC(=O)N3CCCCC3)cc2)[nH]1,+
CC1=C(C(=O)NCCCN(C)Cc2ccccc2)C2(CCN(S(C)(=O)=O)CC2)OC1=O,i
CCN(CC)C(=O)Cn1cc(C(=O)N(C)Cc2cnc3ccccn23)nn1,i
O=C(O)CCCC(=O)Nc1nc2n(n1)C(c1ccc(Cl)cc1)C=C(c1ccc(Cl)cc1)N2 (stereo not drawn),i
O=S(=O)(c1ccc2c(c1)OCCO2)N1CCC(n2cnc3cccnc32)CC1,i
Cc1ccc(CN(CCN(C)C)C(=O)CC2CNCCO2)s1 (stereo not drawn),i
COc1ccccc1Cn1c(CNS(=O)(=O)c2ccc(C(C)(C)C)cc2)nc2cccnc21,+
Cc1[nH][nH]c(=O)c1CC(=O)NCc1cnn(-c2cccc(F)c2)c1,i
Cc1cc(N2CCCCC2)nc(N2CCN(S(=O)(=O)c3ccccc3F)CC2)n1,i
O=C(NC1CCCCCC1)c1nc(N2CCCC2)c2oc3ccccc3c2n1,i
CCC(=O)Nc1ccccc1-c1nnc(SCC(=O)Nc2cccc(C)c2C)[nH]c1=O,i
Cc1ccc(OCC(=O)Nc2cccc(OCc3cc(=O)n4cc(Cl)ccc4n3)c2)cc1C,i
COc1cccc(NC(=O)N2CCN(c3cc(-c4cccc(OC)c4)ncn3)CC2)c1,i
O=C(Nc1nc2n(n1)C(c1ccc(F)cc1)C=C(c1ccc(Cl)cc1)N2)c1ccccc1 (stereo not drawn),i
Cc1ccc(C2=CC(c3ccccc3Cl)n3nc(NS(=O)(=O)c4ccc(C)cc4)nc3N2)cc1 (stereo not drawn),i
Cc1cc(Sc2ccccc2NC(=O)c2ccc(C(C)(C)C)cc2)n2nc(-c3ccccc3)nc2n1,i
O=C(CN1CCCN(Cc2ccc(Cl)cc2)S1(=O)=O)Nc1ccc(F)cc1,i
